# Screening data: PubChem BioAssay, National Center for Advancing Translational Sciences (NCATS)
# HTT aggregate: inhibitors of mutant huntingtin aggregate formation in PC12 cells; PC12 HttQ103-GFP aggregates, Acumen cytometry, 40 h; Potency, µM (top dose mostly 46.1 µM), inactives show at the highest dose activity change, negative = inhibition, actives largely listed as inhibitors; actives 1.1% (n = 220,000); active means well fitted curve in the direction sought with a large enough effect; inconclusive means small, poorly fitted or top-dose-only effect, or another doubt; inactive means no such curve, though single readings can be large; an effect the other way counts as inactive or inconclusive; further: potency means the concentration at half of the fitted maximal effect; on the % scale 0 is the no-effect control and ±100 the full control effect; nearly all actives have a fitted effect of over 60% in size
#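 Steps: seed 1500 PC12 HTTQ103-GFP cells/well; add tebufenozide, 100 nM final; add compound titration; add ATPLite reagent; quantify GFP aggregates by laser scanning cytometry.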
# HTT ATP protect: Huntington cell model cytoprotection by ATP luminescence. AID 1471. PC12 HTT-Q103 induced, cytoprotection, ATP luminescence, 40 h. actives 0.14% (n = 230,000). Potency, µM (doses to about 56.4 µM), inactives show cytoprotection (ATP increase), actives largely listed as activators; active means well fitted curve in the direction sought with a large enough effect; inconclusive means small, poorly fitted or top-dose-only effect, or another doubt; inactive means no such curve, though single readings can be large; an effect the other way counts as inactive or inconclusive; further: potency means the concentration at half of the fitted maximal effect; % of control where 0% means no effect; nearly all actives have a fitted effect of over 45% in size
#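 PC12 cells with ecdysone-inducible HTT exon 1 Q103-GFP, induced with 100 nM tebufenozide and co-treated with library compounds in a dose series (1536-well, 1500 cells/well). Cytoprotection read as ATP content by ATPlite luminescence.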
# HPGD block: inhibitors of human 15-hydroxyprostaglandin dehydrogenase (HPGD); P15428; purified HPGD, NADH fluorescence kinetic, PGE2 substrate; Potency, µM, for inactives: top-dose activity change, negative = inhibition, actives largely listed as inhibitors; actives 4.3% (n = 150,000); AID 894; further: potency means the concentration at half of the fitted maximal effect; on the % scale 0 is the no-effect control and ±100 the full control effect
# Target sequence (P15428 whole entry, looked up): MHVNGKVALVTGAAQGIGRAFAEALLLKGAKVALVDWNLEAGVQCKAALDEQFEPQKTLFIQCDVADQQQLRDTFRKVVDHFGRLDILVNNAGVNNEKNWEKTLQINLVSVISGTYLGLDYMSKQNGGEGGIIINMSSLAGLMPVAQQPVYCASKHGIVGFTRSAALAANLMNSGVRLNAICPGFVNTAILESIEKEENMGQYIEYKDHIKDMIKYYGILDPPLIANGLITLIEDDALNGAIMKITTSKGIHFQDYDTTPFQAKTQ
#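 20 nM HPGD preincubated 15 min at room temperature with compound in 50 mM Tris-HCl pH 8, 0.01% Tween 20. Started with 1 mM NAD+ and 30 uM prostaglandin E2; NADH fluorescence (360/450 nm) read 5 times over 30-s intervals, last minus first.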
# GoLoco inh red: blocks human Gai1 binding to RGS12 GoLoco peptide, red readout | P63096 | Gai1:RGS12 GoLoco peptide FP, rhodamine, 10 min | Potency, µM (series often up to 61.6 µM), for the others: at the highest dose activity, negative = inhibition, actives largely listed as inhibitors | actives 0.44% (n = 230,000) | AID 880; active means well fitted inhibition curve with a large enough effect, not every such curve was filed as active; inactive means no such curve, though single readings can be large or run the other way; further: potency means the concentration at half of the fitted maximal effect; on the % scale 0 is the no-effect control and ±100 the full control effect; nearly all actives have a fitted effect of over 30% in size
# Target sequence (P63096 whole entry, looked up): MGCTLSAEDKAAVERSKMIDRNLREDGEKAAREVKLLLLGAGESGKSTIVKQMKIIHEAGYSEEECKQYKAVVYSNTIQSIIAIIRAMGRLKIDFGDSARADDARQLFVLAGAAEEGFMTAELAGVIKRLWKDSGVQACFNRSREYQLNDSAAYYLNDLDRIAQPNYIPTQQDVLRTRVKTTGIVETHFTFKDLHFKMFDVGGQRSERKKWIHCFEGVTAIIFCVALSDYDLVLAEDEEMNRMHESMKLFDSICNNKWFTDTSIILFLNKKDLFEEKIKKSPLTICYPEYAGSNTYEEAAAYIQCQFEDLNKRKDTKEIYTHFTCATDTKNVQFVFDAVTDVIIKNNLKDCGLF
# PNC inhibitor: perinucleolar compartment assembly inhibition | PC3M PTB-GFP, PNC prevalence imaging, 16 h; stronger effect = lower value | activity change (PNC), negative = inhibition, % at 10 µM | actives 3.1% (n = 140,000);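 active means readout at or below -70, meaning at least 70% loss of cells showing the perinucleolar compartment, a nuclear body marking cancer cells; inconclusive means readout between -30 and a set limit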;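 further: plate controls were DMSO wells for no effect and camptothecin positive control wells for full effect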
#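 Compounds are pinned in duplicate onto adhered PC3M cells stably expressing GFP-tagged PTB and incubated 16 h at 37 C. Cells are then fixed, nuclei stained with Hoechst, and PNC-positive cells counted.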
# ALDH1A1 inh: inhibitors of human aldehyde dehydrogenase 1A1 | actives 7.3% (n = 220,000) | Potency, µM (top dose mostly 75.3 µM), inactives show at the highest dose activity, negative = inhibition, usual class: inhibitors | Purified ALDH1A1, NADH fluorescence, propionaldehyde substrate | P00352;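 further: potency means the concentration at half of the fitted maximal effect; plate controls were no enzyme wells and a reference inhibitor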
# An asterisk follows results filed as active; ? = inconclusive; . = not tested or not shown; [ ] = remark or other dose. Hits are enriched below; roughly 11% of the tested compounds scored in any of these assays. Unless noted, the call rests on the fitted dose curve; in most records, active means well fitted inhibition curve with a large enough effect (not every such curve was filed as active); inconclusive means small, poorly fitted or top-dose-only effect, or another doubt; inactive means no such curve, though single readings can be large or run the other way.
SMILES,HTT aggregate,HTT ATP protect,HPGD block,GoLoco inh red,PNC inhibitor,ALDH1A1 inh
O=S(=O)(Nc1ccc2c(c1)OCCO2)c1ccc(Br)s1,12.6µM*,-14.2%,-27.0%,10.8%,10.6,1.1%
Cn1c(=O)c(-c2cccs2)nc2cnc(N3CCOCC3)nc21,.,-35.9%,.,5.6%,.,2.6%
CCCCC(=O)Nc1ccc(C(=O)NNC(=S)NC(=O)c2ccccc2[N+](=O)[O-])cc1,21.8%,.,.,1.9%,.,?
Cc1ccc(C(=O)CSc2nc(C)cc(C)c2C(N)=O)cc1,-15.6%,-13.1%[10 µM],-1.7%,5.7%,-87.8*,10.9%
CC(C)CC(NC(=O)OCC1c2ccccc2-c2ccccc21)C(=O)O (configuration not stated),.,.,-8.9%,4.7%,.,8.91µM*
COC(=O)C1=C(C(=O)OC)[C@@H]2Nc3ccccc3[C@@]23C[C@@H](C(=O)OC)N(S(=O)(=O)c2c(C)noc2C)C3=N1,.,-7.6%[10 µM],-0.2%,2.2%[14.2 µM],.,?
CC1(C)Cc2nc3oc4c(NCc5ccccc5)ncnc4c3cc2CO1,17.4%,-25.7%[0.074 µM],?,7.8%,11.4,?
CC1CCOC(c2coc3ccccc3c2=O)O1 (configuration not stated),8.2%,-12.0%[10 µM],-15.1%,0.9%,13.5,20µM*
COc1cc(NC(=O)c2cccs2)c(OC)cc1NC(=O)c1ccco1,7.6%,-2.0%[10 µM],?,-11.6%,-113.8*,?
COc1ccccc1Nc1ncnc2nc[nH]c12,-45.5%,15.1%,-14.2%,7.0%,45.7,4.3%
COc1ccccc1NC(CC(=O)c1ccccc1)C(=O)OCC(=O)c1ccc(C)cc1 (configuration not stated),30.2%,-5.2%[10 µM],-12.8%,-7.4%,25.4,10µM*
O=c1c(-c2ccccc2)nc2cnc(N3CCNCC3)nc2n1Cc1cccs1,.,2.6%,?,3.1%,.,?
O=C(O)C(Cc1cccs1)C(=O)O,.,-10.4%[10 µM],-5.9%,8.7%[14.2 µM],.,-10.2%[13.5 µM]
C[C@@H]1CC2[C@@H]3C[C@H](F)C4=CC(=O)C(Cl)=C[C@]4(C)[C@@]3(F)[C@H](O)C[C@]2(C)[C@@]1(O)C(=O)CO (some centres not stated),9.7%,-71.7%,.,.,.,.
O=C(COc1ccccc1O)Nc1ccccc1Cl,5.7%,-11.5%,17.8µM*,-4.8%,?,?
O=C(NCC1CCCO1)c1ccc2c(=O)n(Cc3cccc(Br)c3)c(=S)[nH]c2c1 (configuration not stated),15.2%,-44.2%,.,-3.0%,.,?
O=C1[C@H]2[C@H]3[C@H](O)[C@H](O)C/C(=N/OCc4ccccc4)[C@H]3CC[C@@H]2C(=O)N1c1cccc(Oc2ccccc2)c1,.,7.6%[10 µM],.,.,.,1.7%[13.5 µM]
COc1cc2c(cc1OC)C(c1cccc(OC)c1OC)CC(=O)N2 (configuration not stated),24.7%,-13.1%,-14.2%,3.8%,?,3.5%
CN1CCS/C1=C/C=C1\SC(=S)N(CC(=O)O)C1=O,-5.1%[9.22 µM],-3.2%[10 µM],.,180.8%,.,11.2µM*
CCn1c(N)c(C(=O)NCc2ccc3c(c2)OCO3)sc1=S,-8.8%,-12.6%[0.074 µM],15.8µM*,4.0%,?,20µM*
COc1cccc(CN2CCN(Cc3cc(OC)c(OC)cc3[N+](=O)[O-])CC2)c1,12.2%,4.5%,2.2%,-15.9%,78.0,25.1µM*
Cc1[nH]c2ccc(-c3nnc(SCC(=O)NCc4ccco4)n3Cc3ccccc3)cc2c1C,-0.7%[9.22 µM],-25.9%,15.8µM*,8.8%,11.6,31.6µM*
Cc1ccccc1NS(=O)(=O)c1cc(C(=O)NCc2ccco2)ccc1C,-1.3%,-29.9%,2.0%,-5.9%,?,4.0%
CC1(C)N=C(N)N=C(N)N1c1cccc(CSc2ccccc2)c1,.,-27.4%[10 µM],-6.3%,0.7%[14.2 µM],.,4.8%[13.5 µM]
O=C(O)[C@H]1C[C@H](C(=O)O)N1,.,-5.5%[1.9 µM],.,.,.,.
CCN1CCN(c2cc3c(nn2)Oc2ccccc2N3C)CC1,11.1%,.,?,9.4%,11.4,?
Cc1ccc(-c2cc(-c3ccccc3C)[nH]n2)c(O)c1,-2.5%,4.4%[1.9 µM],10µM*,-11.4%,26.0,0.7%
Cc1ccc(C(=O)Nc2ccccc2-c2ccccc2)cc1[N+](=O)[O-],12.5%,-7.6%,-5.7%,2.4%,109.5,17.8µM*
COc1ccc(NS(=O)(=O)c2cc(S(C)(=O)=O)ccc2C)cc1,19.4%,-10.9%[10 µM],-6.3%,-6.1%,8.0,28.2µM*
